# Assay outcomes from PubChem.
# NCF1 inh: p47phox/p22phox peptide binding inhibitors, primary screen, biochemical, uHTS, NADPH oxidase regulatory subunit; inhibition, % at 24.7 µM; Neutrophil cytosol factor 1 (Homo sapiens), P14598; fluorescence polarization, 2 h; 220,000 tested, 0.53% active
# Bim-Mcl-1: inhibitors of Bim peptide binding to Mcl-1, primary screen, biochemical, bead-based flow cytometry, multiplex. 190,000 tested, 0.1% active. Induced myeloid leukemia cell differentiation protein Mcl-1 (Homo sapiens), Q07820. inhibition, % at 10 µM. Bim peptide-Mcl-1 binding; in the data active means inhibition above about 40%
# eIF4E-4G inh: eIF4E–eIF4G protein interaction inhibitors, primary screen, biochemical, uHTS, TR-FRET, eIF4GI fragment; TR-FRET eIF4E-eIF4GI(517-606) binding, 2 h; inhibition, % at 21.7 µM; 220,000 tested, 0.37% active; AID 782, 2007
# Target sequence (P63073 whole entry, looked up, the tested form may be a part): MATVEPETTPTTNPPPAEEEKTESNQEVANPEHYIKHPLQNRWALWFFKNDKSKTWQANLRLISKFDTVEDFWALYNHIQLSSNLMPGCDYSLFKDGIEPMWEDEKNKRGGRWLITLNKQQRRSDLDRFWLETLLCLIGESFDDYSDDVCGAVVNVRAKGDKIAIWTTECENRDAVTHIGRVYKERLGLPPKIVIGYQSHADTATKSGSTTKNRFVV
# Target sequence (Q04637 whole entry, looked up, the tested form may be a part): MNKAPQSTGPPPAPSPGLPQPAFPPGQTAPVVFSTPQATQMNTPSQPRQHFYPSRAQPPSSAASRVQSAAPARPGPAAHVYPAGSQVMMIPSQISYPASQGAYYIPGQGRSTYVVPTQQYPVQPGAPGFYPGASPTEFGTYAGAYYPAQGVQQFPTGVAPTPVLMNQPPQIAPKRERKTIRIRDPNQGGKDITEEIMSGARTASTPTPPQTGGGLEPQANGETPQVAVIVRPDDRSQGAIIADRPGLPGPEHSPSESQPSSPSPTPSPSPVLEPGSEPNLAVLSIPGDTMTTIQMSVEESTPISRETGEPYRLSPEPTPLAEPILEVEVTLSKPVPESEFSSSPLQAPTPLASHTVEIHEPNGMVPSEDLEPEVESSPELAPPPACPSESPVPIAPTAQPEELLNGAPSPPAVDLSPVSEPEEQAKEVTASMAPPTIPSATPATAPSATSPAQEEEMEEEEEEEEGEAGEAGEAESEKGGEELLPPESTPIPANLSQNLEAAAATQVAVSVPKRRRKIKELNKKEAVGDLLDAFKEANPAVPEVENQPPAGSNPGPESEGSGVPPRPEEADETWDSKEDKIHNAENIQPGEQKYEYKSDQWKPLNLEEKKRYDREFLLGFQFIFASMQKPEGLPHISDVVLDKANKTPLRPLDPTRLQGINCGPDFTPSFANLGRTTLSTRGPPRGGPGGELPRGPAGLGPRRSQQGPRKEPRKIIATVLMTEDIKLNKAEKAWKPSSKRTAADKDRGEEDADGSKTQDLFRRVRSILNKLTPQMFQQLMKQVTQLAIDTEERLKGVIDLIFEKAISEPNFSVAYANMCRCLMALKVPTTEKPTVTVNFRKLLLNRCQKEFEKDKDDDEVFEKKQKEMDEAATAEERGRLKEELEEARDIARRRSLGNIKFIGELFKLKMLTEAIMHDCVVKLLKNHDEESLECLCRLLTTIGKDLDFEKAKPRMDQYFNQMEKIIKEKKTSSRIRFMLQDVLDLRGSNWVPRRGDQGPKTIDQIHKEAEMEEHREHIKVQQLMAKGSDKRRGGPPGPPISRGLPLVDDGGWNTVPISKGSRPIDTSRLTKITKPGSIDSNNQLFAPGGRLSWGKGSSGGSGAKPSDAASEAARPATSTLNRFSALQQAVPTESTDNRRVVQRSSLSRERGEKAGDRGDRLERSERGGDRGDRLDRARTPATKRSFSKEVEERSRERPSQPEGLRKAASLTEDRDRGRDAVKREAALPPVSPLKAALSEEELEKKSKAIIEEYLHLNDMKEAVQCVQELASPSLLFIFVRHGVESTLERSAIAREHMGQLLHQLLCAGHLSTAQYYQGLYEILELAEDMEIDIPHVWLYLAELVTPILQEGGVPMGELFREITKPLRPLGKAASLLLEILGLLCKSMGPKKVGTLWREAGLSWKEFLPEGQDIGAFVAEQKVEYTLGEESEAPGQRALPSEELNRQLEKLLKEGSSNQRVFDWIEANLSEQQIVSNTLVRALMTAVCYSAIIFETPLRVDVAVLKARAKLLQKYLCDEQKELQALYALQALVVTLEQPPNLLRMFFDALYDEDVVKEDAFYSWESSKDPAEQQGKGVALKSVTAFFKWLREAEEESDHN
# 14-3-3 Bad inh: inhibitors of 14-3-3 zeta/Bad binding, primary screen, biochemical, TR-FRET, bovine 14-3-3 zeta | 220,000 tested, 0.71% active | inhibition, % at 21.7 µM | TR-FRET 14-3-3zeta/Dy647-pBad peptide displacement, 1 h;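 active means inhibition above about 70%, limit read from the data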
# Mcl1-Noxa inh: Mcl-1/Noxa binding inhibitors, primary screen, biochemical, TR-FRET, 1536-well | Induced myeloid leukemia cell differentiation protein Mcl-1 (Homo sapiens), Q07820 | TR-FRET Mcl-1/Noxa peptide binding, 2 h | inhibition, % at 21.7 µM | 220,000 tested, 1.5% active;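 active means compounds that cut the protein-peptide binding signal by more than 50% relative to plate controls in a single-dose test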;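 further: His-tagged Mcl-1 with rhodamine Noxa BH3 peptide and terbium anti-His antibody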
# Mcl1 Bid PPI: Mcl-1/Bid binding inhibitors, primary screen, biochemical, TR-FRET, 1536-well; Induced myeloid leukemia cell differentiation protein Mcl-1 (Homo sapiens), Q07820; TR-FRET Mcl-1/Bid-Dy647 peptide binding; inhibition, % at 21.7 µM; 220,000 tested, 0.97% active;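 active means compounds that cut the binding signal by more than half at the single screening dose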;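 further: His-tagged Mcl-1 with europium anti-His antibody binding Bid BH3 peptide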
# Numbers stand for hits; i = inactive; nt = no result given. Sampled rows, rich in hits. Any-hit rate of the full collection: about 3.4%.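 How the source made its calls, unless noted: active means inhibition above about 30% (limit read from the data); inactive means the rest.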
SMILES,NCF1 inh,Bim-Mcl-1,eIF4E-4G inh,14-3-3 Bad inh,Mcl1-Noxa inh,Mcl1 Bid PPI
Cc1cc(-c2n[nH]c(=S)n2/N=C/c2cc([N+](=O)[O-])ccc2Cl)n[nH]1,i,i,i,i,57.3,i
Cc1cc(=O)n2[nH]cnc2n1,i,i,i,i,i,i
Cc1ccc(-c2cccc(CN3CCN(C4CCN(C(C)C)CC4)C(CCO)C3)c2)o1 (stereo not given),i,i,i,i,i,i
C/C(=N\Nc1ccc(C(=O)c2c(C)cc3ccccn23)cc1[N+](=O)[O-])c1ccc(O)cc1,i,nt,i,i,i,i
COc1cc(NC(=S)NC2CC(C)(C)NC(C)(C)C2)c(OC)cc1Cl,i,i,i,i,i,i
[NH-]c1ncnc2c1N=C[N+]2=CC=CCO,i,nt,i,i,i,i
CCOC(=O)Cn1c(=O)cnc2ccccc21,32,i,i,i,i,i
CC(C)Cn1c(N)c(C(=O)COC(=O)c2cc(-c3ccco3)nc3ccccc23)c(=O)n(C)c1=O,i,i,i,i,97,i
CC(=O)Nc1ccc2nc(NC(=O)c3ccc([N+](=O)[O-])s3)sc2c1,i,nt,i,i,73.2,i
Cc1ccc(Nc2nc(N)c([N+](=O)[O-])c(NCc3ccccc3)n2)cc1,i,nt,i,i,i,i
COc1ccc(-c2nc(C#N)c(NCCCN(C)C)o2)cc1OC,i,i,i,i,i,i
Cc1nnc(SCC(=O)Nc2nc(-c3ccc(F)cc3)cs2)[nH]c1=O,i,i,i,i,i,i
CCOC(=O)c1ccccc1NC(=O)CSc1nc(N)cc(=O)[nH]1,i,nt,i,i,i,i
O=C(N/N=C(\CC(=O)c1cccs1)C(F)(F)F)c1ccncc1,i,nt,i,i,i,66
COc1cc(OC)cc(C(=O)NCC(=O)N2CCCCC2)c1,i,i,i,i,i,63
COc1cc(NC(=O)c2cc3c(C)nc4ccccc4c3o2)cc(OC)c1OC,i,i,i,i,55.7,i
Nn1c(SCc2cccc(Br)c2)nnc1-c1ccncc1,i,nt,i,i,i,i
N=C1C(c2nc(-c3ccc(Cl)cc3)cs2)=C(O)CN1NC(=O)c1ccc(O)cc1,i,nt,i,76.5,i,i
COc1ccccc1-c1nc(SCC(=O)N(C)c2ccccc2)c2c(=O)n(C)c(=O)n(C)c2n1,i,i,i,i,i,57
COC(=O)/C(=N/Nc1ccccc1)N1CCCc2ccccc21,i,i,i,i,i,95
CCN(c1ccc(F)cc1)S(=O)(=O)c1ccc2[nH]cc(C(=O)NCCCN3CCOCC3)c(=O)c2c1,i,i,i,i,i,i
C/C(=N\Nc1ccc(Cl)c(C(=O)O)c1)c1ccc[nH]1,i,nt,i,i,i,i
COCCOC(=O)c1[nH]c2c(c1C)C(=O)CC(c1ccccc1)C2 (stereo not given),i,i,i,i,i,i
O=C(O)c1cc(S(=O)(=O)O)ccc1O,i,i,i,i,i,56
O=C(COC(=O)C1CC(=O)N(Cc2ccco2)C1)c1ccc(OC(=O)c2ccco2)cc1 (stereo not given),i,i,i,i,55.5,i
Fc1ccc(COc2ccc(Br)cc2CNCc2ccncc2)cc1,i,i,i,84,i,i
